Experimental data: PubChem BioAssay AID2205 (University of Pittsburgh Molecular Library Screening Center, 2009)
The campaign covered roughly 200,000 compounds. About 1,600 (0.8%) were called active.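 Rule for the calls: active = plate Z-score above 3 for both tubulin-high and condensed-nucleus cell shares, with cell loss under 80%, at 10 µM; inactive = the rest, inconclusive results apart.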 The full list was thinned out, with actives kept by preference.

Assay: tubulin staining increase by stabilizing compounds – imaging, high-content imaging, primary screen (AID 2205);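 for % tubulin-high responders: anti alpha tubulin signal scored within the nucleus-defined area of each cell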;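 for toxicity: 0% = mean cell density of plate MIN control wells and 100% = no cells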
Settings: HeLa tubulin immunostaining HCS, 24 h, at 10 µM; % Hoechst-high responders: measured here: nuclear condensation Hoechst responders, stronger effect = higher value, share of cells brighter than vehicle mean+2SD; % tubulin-high responders: stronger effect = higher value, share of cells brighter than vehicle mean+2SD; toxicity: measured here: cytotoxicity by cell density

Row | Compound | % Hoechst-high responders [%] | % tubulin-high responders | toxicity [%]
1 | COc1cc2c(cc1O)[C@H](Cc1ccc(Oc3cc(C[C@@H]4NCCc5cc(OC)c(O)cc54)ccc3O)cc1)NCC2 | 2.73 | 2.04% (inactive) | 13.6
2 | Cc1ccc(S(=O)(=O)N(C)C)cc1NC(=O)COC(=O)C1COc2ccccc2O1 (centres undefined) | 2.45 | 3.07% (inactive) | 5.9
3 | CCOc1ccc(C2c3[nH]c4ccccc4c3CCN2Cc2cn(CC)nc2C)cc1 (centres undefined) | 3.06 | 2.78% (inactive) | 2.13
4 | C/C(CC1CC(C)(C)OC1=O)=N/Nc1nc(-c2ccccc2)cs1 (centres undefined) | 2.24 | 6.39% (inactive) | 11.5
5 | COc1ccc(CN(C)C(C)C(=O)NC2CCCc3ccccc32)cc1 (centres undefined) | 4.92 | 11.4% (active) | 14
6 | Cc1cc(CNC(=O)c2cccc([N+](=O)[O-])c2)c2ccccc2n1 | 2.57 | 3.83% (inactive) | 1.18
7 | CCCCCCCC1(C)NC(=O)N(CC(=O)Nc2cc(C)on2)C1=O (centres undefined) | 2.15 | 3.92% (inactive) | 9.17
8 | NS(=O)(=O)c1ccc(NC(=O)COC(=O)c2ccc(Cl)nc2)cc1 | 1.74 | 3.68% (inactive) | 9.84
9 | CC(C)CNC(=O)CC(NCC(C)C)C(=O)O (centres undefined) | 2.02 | 2.59% (inactive) | 6.47
10 | O=c1oc2ccccc2cc1-c1cn(-c2ccccc2)c(=S)[nH]1 | 36.5 | 12.5% (active) | 39.3
11 | CCOC(=O)c1sc2nc(C)nc(SCC(N)=O)c2c1C | 2.34 | 3.35% (inactive) | 5.02
12 | CCC(=O)Nc1cccc(NC(=O)c2cccnc2)c1 | 1.83 | 4.1% (inactive) | 8.32
13 | O=C(NNC(=S)NCc1ccco1)C(c1ccccc1)c1ccccc1 | 2.12 | 1.06% (inactive) | 3.3
14 | Cc1cc(C)cc(C(=O)NCC(=O)OCC(=O)N2CCCCC2)c1 | 1.86 | 1.01% (inactive) | 6.66
15 | CCCCCCCCCCOC(=O)C[N+](C)(C)CC1CCCCC1O (centres undefined) | 2.44 | 1.85% (inactive) | 7.67
16 | Cc1cc(C)c2c(c1)cc(C)c1nnc(SCC(=O)Nc3cc(C)on3)n12 | 18.1 | 40.6% (active) | 66.4
17 | Cc1cccc(C)c1NC(=O)CSc1ccc([N+](=O)[O-])cn1 | 2.4 | 2.2% (inactive) | 2.93
18 | Cc1cc(NC(=O)CSc2nnc(Nc3ccccc3F)s2)no1 | 2.66 | 2.72% (inactive) | 6.41
19 | CCOC(=O)CSC1=C(C#N)C(c2sccc2C)CC(=O)N1 (centres undefined) | 46 | 25.8% (active) | 48.2

Row | Compound | % Hoechst-high responders [%] | % tubulin-high responders | toxicity [%]
20 | O=C(CN1CCC(O)(c2ccccc2)CC1)Nc1ccc2c(c1)OCCO2 | 1.61 | 5.34% (inactive) | 10.9
21 | CCOc1cccc(-c2nnc3sc(COc4ccc(OC)cc4)nn23)c1 | 1.53 | 1.43% (inactive) | 2.39
22 | CCc1ccc2c(c1)C(c1ccc([N+](=O)[O-])cc1)=NNC(c1ccccc1)=N2 | 3.31 | 2.17% (inactive) | 4.07
23 | CCCC(=O)Nc1nc2ccc(NC(=O)c3c(F)c(F)c(OC)c(F)c3F)cc2s1 | 44.1 | 12.2% (active) | 35.6
24 | COc1ccccc1OCCNC(=O)c1cc([N+](=O)[O-])cc([N+](=O)[O-])c1 | 1.79 | 2.35% (inactive) | 4.5
25 | COc1ccc(NC(=O)CSc2nnc(-c3ccccc3F)n2C2CC2)cc1S(N)(=O)=O | 2.54 | 1.8% (inactive) | 10.7
26 | Cc1nnc(NC(=O)CSc2nccn2-c2cccc(C)c2C)s1 | 21 | 19.7% (active) | 64.4
27 | CC(=O)c1cc(-c2ccccc2)n(CC(=O)NC2CCCCC2)c1C | 1.48 | 1.98% (inactive) | 2.82
28 | COc1ccc(-c2[nH]ncc2CN(C)Cc2c(C)n[nH]c2C)c(OC)c1 | 1.45 | 3.81% (inactive) | 16.7
29 | CCN(CC)S(=O)(=O)c1ccc(N(C)CCc2ccc(OC)c(OC)c2)nc1 | 1.73 | 5.42% (inactive) | 7.66
30 | CCC(=O)/C(=C(/O)c1ccccc1)c1nc2ccccc2[nH]1 | 1.47 | 1.53% (inactive) | 1.79
31 | COc1ccccc1-n1c(CNC(=O)c2ccccc2)nnc1SCC(=O)Nc1nnc(C)s1 | 1.91 | 2.83% (inactive) | 6.55
32 | CCOC(=O)CCCN1CC(O)=C(c2nc3ccccc3s2)C1=N | 2.61 | 4.95% (inactive) | 2.95
33 | Cc1ccc(-c2cc(=O)c3ccc(F)cc3[nH]2)cc1 | 14.3 | 22.4% (active) | 28.4
34 | O=S(=O)(c1cccc(C(F)(F)F)c1)N1CCN(c2cnccn2)CC1 | 2.29 | 4.64% (inactive) | 6.14
35 | COc1ccc(C(=O)N2CCc3cc(OC)c(OC)cc3C2c2cccc([N+](=O)[O-])c2)cc1 (centres undefined) | 33.6 | 45.1% (active) | 30.8
36 | O=C(/C=C/c1ccc(Cl)c([N+](=O)[O-])c1)c1cccnc1 | 0.942 | 1.22% (inactive) | 2.98
37 | NC(=O)c1ccc(NC(=O)COC(=O)c2c3c(nc4ccccc24)/C(=C\c2ccc4c(c2)OCO4)CCC3)cc1 | 1.77 | 5.36% (inactive) | 8.9
38 | CC(C)Cc1nc(Nc2ccc(S(=O)(=O)N3CCCC3)cc2)c2nnn(Cc3ccccc3)c2n1 | 2.68 | 3.7% (inactive) | 11.3
